Compound activity (PubChem BioAssay)
IL1B secr inh – blocks inflammasome-driven IL-1 beta release; THP-1 LPS/ATP IL-1B secretion, AlphaLISA, 16 h; active compounds read low; activity change, % at 57.5 µM; 360,000 tested, 4.7% active; in the data active = activity change below about -50%; inconclusive = mostly about -30% to -49%
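THP-1 cells pretreated 1 hr with compounds (up to 57.5 uM final), then stimulated with LPS (250 ng/mL final) plus ATP (1.25 mM final); secreted IL-1B measured by AlphaLISA after 16 hr, decreased signal indicating inhibition.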
VP16 counter – counter-screen for ROR gamma inhibitors: Gal4-VP16 reporter; Potency, µM (highest dose often 53.6 µM), usual class: inhibitors; 310,000 tested, 3.5% active; Drosophila S2 Gal4-VP16 UAS-luciferase, luminescence, 20 h;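 also: Gal4-VP16 expression switched on by copper sulfate through the metallothionein promoter; nearly all actives have a fitted effect of over 50% in size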
DT40 TDP1 no CPT – qHTS for Inhibitors of human tyrosyl-DNA phosphodiesterase 1 (TDP1): qHTS in cells in absence of CPT; DT40 Tdp1-/- hTDP1 cells, no CPT, ATP luminescence, 48 h; Potency, µM (highest dose often 46.2 µM), most hits filed as inhibitors; 420,000 tested, 15% active; also: nearly all actives have a fitted effect of over 55% in size
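Growth of hTDP1-complemented DT40 Tdp1-knockout cells is measured by ATP luminescence after at least 48 hr compound exposure at 37 °C, with DMSO substituting for the 20 nM CPT used in the parallel screen.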
RORg inh – ROR gamma (mouse) transcription inhibition; Drosophila S2 Gal4-RORgamma UAS-luciferase reporter, 20 h; Potency, µM (titrated, usually from 53.6 µM), usual class: inhibitors; 310,000 tested, 5.4% active; also: nearly all actives have a fitted effect of over 60% in size
Target sequence (P51450 whole entry, looked up, the tested form may be a part): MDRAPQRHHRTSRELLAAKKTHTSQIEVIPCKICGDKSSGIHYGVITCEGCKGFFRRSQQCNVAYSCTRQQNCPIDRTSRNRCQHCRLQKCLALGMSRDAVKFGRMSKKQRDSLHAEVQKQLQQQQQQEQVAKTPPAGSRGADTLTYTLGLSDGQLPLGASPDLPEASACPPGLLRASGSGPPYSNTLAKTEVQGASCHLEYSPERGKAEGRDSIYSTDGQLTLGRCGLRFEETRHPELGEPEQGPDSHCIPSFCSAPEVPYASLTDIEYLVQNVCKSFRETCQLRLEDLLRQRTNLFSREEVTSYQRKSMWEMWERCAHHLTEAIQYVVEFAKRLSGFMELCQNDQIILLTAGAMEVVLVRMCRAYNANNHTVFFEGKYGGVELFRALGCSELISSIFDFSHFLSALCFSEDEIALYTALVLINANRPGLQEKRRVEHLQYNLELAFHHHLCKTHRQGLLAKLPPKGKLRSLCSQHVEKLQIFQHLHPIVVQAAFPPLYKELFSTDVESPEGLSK
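Stably transfected Drosophila Schneider cells are the test system, with ROR gamma fused to Gal4 and luciferase under UAS control; luminescence is read after 20 hr of 700 uM copper sulfate induction at ambient temperature.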
DT40 TDP1 CPT – growth inhibition of DT40 Tdp1-/-;hTDP1 cells with camptothecin (screen for TDP1 inhibitors); chicken DT40 Tdp1-/-;hTDP1 cells + 20 nM CPT, ATP luminescence, 48 h; Potency, µM (series often up to 46.2 µM), usual class: inhibitors; 420,000 tested, 12% active; AID 686979; also: nearly all actives have a fitted effect of over 55% in size
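Cell growth measured by CellTiter-Glo luminescence after a minimum 48 h, 37 C compound exposure with 20 nM CPT in Tdp1-knockout DT40 cells stably expressing hTDP1, seeded 400/well; qHTS titration format.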
ELG1 repair inh – blocks ELG1-dependent DNA repair in HEK293T cells. HEK293T ELG1-luciferase reporter, luminescence, 16 h; DNA damage induced by 5-fluorouridine. Potency, µM (highest dose often 46.1 µM), hits mostly inhibitors. 330,000 tested, 2.3% active. AID 504467; also: nearly all actives have a fitted effect of over 55% in size
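Step one: seed 2,000 cells per well. Step two: pin-transfer compound or DMSO alongside 5-fluorouridine. Step three: incubate 16 hr, 37 °C, 5% CO2. Step four: add ONE-Glo, wait 30 min, read luminescence.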
Numbers stand for hits; i = inactive; ? = inconclusive; nt = no result given; [ ] = dose if it differs, or a comment. The list is not random: actives were taken first. Their share in the collection is about 21%. Unless noted, calls follow the shape of the dose curve; as a rule, active = well fitted curve in the direction sought with a large enough effect; inconclusive = small, poorly fitted or top-dose-only effect, or another doubt; inactive = no such curve, though single readings can be large; an effect the other way counts as inactive or inconclusive.

SMILES | IL1B secr inh | VP16 counter | DT40 TDP1 no CPT | RORg inh | DT40 TDP1 CPT | ELG1 repair inh
CC(=O)N(C)c1ccc(N=Nc2ccc3ncccc3c2)cc1 | ? | nt | 15µM | nt | ? | nt
COc1ccccc1/C=C1/SC(=S)N(C(C)C(=O)NC2C=CS(=O)(=O)C2)C1=O (stereo unspecified) | ? | i | ? | i | ? | i
COc1ccc(NC(=O)c2cc3cc(C)ccc3[nH]2)cc1 | nt | nt | i | nt | i | nt
CC1=C(c2ccccc2)CCC1=O | i | nt | i | nt | i | nt
C=CC[C@](C)(O)c1ccccc1 | nt | i | nt | i | nt | nt
CC(=O)CCc1ccc(OCCCCN2CCC(Cc3ccccc3)CC2)cc1 | i | i | i | i | i | ?
O=c1[nH]ncc(N/N=C\c2cccs2)c1Cl | i | ? | i | i | i | ?
CNc1nc(-c2cccc(C(=O)N(C)C)c2)cn2ccnc12 | i | nt | i | nt | i | nt
CCCOc1ccc(-c2c(=O)n(O)c3ccccc3[n+]2[O-])cc1 | i | ? | i | ? | ? | ?
CN1CCN(c2ncnc3c2ncn3[C@H]2CN(Cc3cccnc3)C[C@@H](CO)O2)CC1 | i | nt | i | nt | i | nt
CCCCOc1cccc(C(=O)NC(=S)Nc2cccnc2)c1 | i | ? | ? | 11.2µM | i | i
COc1cccc(SCc2noc(C(=O)NC(C)C)c2C(=O)NC(C)C)c1 | i | nt | ? | nt | ? | i
Cc1ccc(NC(=O)C2(C)CCN2C(=O)c2ccccc2CCc2ccccc2)cc1C (stereo unspecified) | i | nt | i | nt | 21µM | nt
CN(Cc1ccccc1)C(=O)C1CCN(S(=O)(=O)c2ccc3nc4c(c(C(=O)O)c3c2)CCCC4)CC1 | i | i | i | i | i | i
Cc1ccc(OC(C)C(=O)Nc2ccncc2)cc1 (stereo unspecified) | i | 18µM | 13µM | ? | ? | i
CC1CCCN(S(=O)(=O)c2ccc(NC(=O)Cn3nnc(-c4ccccc4F)n3)cc2)C1 (stereo unspecified) | i | i | 23µM | i | ? | i
S=C(NCCN(C1CCCCC1)C1CCCC1)Nc1cccc(Cl)c1 | nt | ? | 16.4µM | 17.8µM | ? | ?
CN1CCN(c2nc(-c3cccc(C#N)c3)nc3ccccc23)CC1 | nt | i | ? | i | ? | nt
Cc1ccc(C(C)C)c(OCCCn2c(=O)oc3ccc(C)cc32)c1 | nt | nt | 16µM | nt | ? | nt
CCN(CC)c1ccc(NC(=O)c2ccccc2F)cc1 | i | i | 23µM | i | ? | ?
COC(=O)c1ccccc1NC(=S)NC(=O)COc1ccccc1 | i | 11µM | ? | 5.6µM | i | i
COc1cccc(-c2ccc3c(c2)C2CC3CCN2C(C)=O)c1 (stereo unspecified) | i | nt | ? | nt | i | nt
COc1cc2[nH]c(=O)n(CCCC(=O)N3CCN(c4cccc(C(F)(F)F)c4)CC3)c(=O)c2cc1OC | nt | nt | 2.31µM | nt | 4.61µM | nt
Cc1ccc(N2CCN(c3ncccc3[N+](=O)[O-])CC2)c(C)c1 | -50 | i | ? | i | i | i
Cc1nc2c3ccccc3nc(SCC(=O)N3CC(C)CC(C)C3)n2n1 (stereo unspecified) | i | i | ? | i | ? | i
SMILES | IL1B secr inh | VP16 counter | DT40 TDP1 no CPT | RORg inh | DT40 TDP1 CPT | ELG1 repair inh
CN(Cc1ccccc1)C(=O)COC(=O)c1ccc(Cl)cc1N | i | i | ? | i | 10µM | i
Cc1noc(C)c1S(=O)(=O)N1CCCCC1c1cc(C(=O)Nc2cccc3c2CCCC3)no1 (stereo unspecified) | i | nt | 21µM | nt | ? | nt
COc1ccc(-n2c(COc3cccc4ccccc34)nnc2SCC#N)cc1 | i | i | ? | i | ? | ?
CC(=O)Oc1cccc2c1C(=O)C1CC=CC(OC(C)=O)C1C2=O (stereo unspecified) | i | nt | 23.1µM | nt | ? | nt
CCCS(=O)(=O)c1ccc(COC(=O)Cc2ccc([N+](=O)[O-])cc2)cc1 | i | i | ? | i | ? | i
C[C@@H](NC(=O)c1ncn(Cc2ccccc2)c1C(=O)N[C@H](C)c1ccccc1)c1ccccc1 | i | nt | ? | nt | i | i
COc1ccc(NC(=O)c2nc[nH]c2C(=O)N[C@@H](C)c2ccccc2)cc1 | i | 8.9µM | ? | 6.3µM | ? | ?
CN(C(=S)NC(=O)Cc1ccccc1)c1ccccc1 | -60.5 | ? | ? | 10µM | ? | i
O=c1cc(NCCc2ccccc2)c2ccccc2o1 | -59 | i | 8.2µM | ? | 10µM | i
COc1ccccc1N1CCN(S(=O)(=O)c2ccc3c(c2)CC(C)N3C(C)=O)CC1 (stereo unspecified) | i | i | ? | i | ? | i
Cc1cc(C)cc(Nc2ncnc3nc[nH]c23)c1 | i | i | i | i | ? | ?
N#Cc1ccsc1NC(=O)c1ccc2ncsc2c1 | i | nt | ? | nt | ? | nt
O=C(Nc1cc(F)cc(F)c1)c1ccc(NCCCN2CCCCCC2)c([N+](=O)[O-])c1 | -76 | i | ? | i | ? | i
CCOC(=O)[C@]12CCCC=C1N(Cc1cccc3ccccc13)C(=O)[C@H](CC(=O)NCc1ccccc1)C2 | i | nt | 23µM | nt | ? | nt
NC(Cc1ccccc1)c1csc(Nc2nncc3ccccc23)n1 (stereo unspecified) | i | nt | 23µM | nt | 21µM | nt
O=C(O)c1ccc(/C=N/NC(=S)NCCN2CCOCC2)cc1 | i | i | i | i | i | i
CN(C)c1ccc(-c2ccc3ncnc(N(C)C)c3c2)cc1 | nt | i | 0.366µM | ? | 0.461µM | nt
COc1cc(SSc2cc(OC)cc([N+](=O)[O-])c2N)c(N)c([N+](=O)[O-])c1 | -77 | i | 4.1µM | ? | 4.6µM | i
CC(=O)Nc1cccc(-c2csc(C(NC(C)=O)c3ccc(F)c(F)c3)n2)c1 (stereo unspecified) | i | nt | i | nt | i | nt
CCCNC(=O)C1(C)CCCN(C(=O)Cc2cccc(OC)c2)C1 (stereo unspecified) | i | nt | i | nt | i | nt
COCCN1Cc2cccc(C(=O)Nc3ccc(-c4nc5ccccc5[nH]4)cc3)c2C1=O | i | i | i | i[10 µM] | i | ?
CCCOc1c(OC)cccc1C1CC(=O)Nc2cc3c(cc21)OCO3 (stereo unspecified) | i | i | 20.6µM | i | ? | i
CN(C)C=Nc1c(C(=O)c2ccccc2)sc2nccc(N(C)C)c12 | -54 | i | ? | i | i | ?
